This is an account of results in PMC7862700, “An all-to-all approach to the identification of sequence-specific readers for epigenetic DNA modifications on cytosine”.

Test in all cases: DAPPL (digital affinity profiling via proximity ligation, sequencing); 10 mM Tris-HCl pH 7.5, 50 mM NaCl, 1 mM DTT, 4% glycerol, room temperature, 30 min; GST-TFs on glutathione beads, 16-mer random dsDNA library, 0.1% formaldehyde crosslink after washing; high values mean tight binding
For assay [1], the target named is T1, FEV (Homo sapiens, UniProt Q99581 1-238).
T1 sequence: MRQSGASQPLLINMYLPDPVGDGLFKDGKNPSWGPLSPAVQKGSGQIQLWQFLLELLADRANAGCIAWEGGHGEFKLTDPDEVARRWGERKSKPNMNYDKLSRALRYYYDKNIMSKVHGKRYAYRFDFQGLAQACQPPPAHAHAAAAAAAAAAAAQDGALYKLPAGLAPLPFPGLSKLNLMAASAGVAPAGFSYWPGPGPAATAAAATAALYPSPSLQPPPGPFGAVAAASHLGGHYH
The settings on record: protein: recombinant; tags: N-terminal GST; dsDNA, one strand shown. The procedure, abridged: (§1)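 Binding signal is each hexamer's read frequency for a factor divided by its frequency in the tag-only sample. The factors were GST-fused human transcription factors from yeast, captured on glutathione beads, DNA-barcoded and pooled with that sample. Pools were incubated with 200 nmole of a random double-stranded 16-mer DNA library in Tris/NaCl/DTT/glycerol buffer at room temperature for 30 min, then washed, crosslinked with 0.1% formaldehyde, proximity-ligated with BsaI/T4 ligase (1 h, 37 °C), PCR-amplified and sequenced on an Illumina NextSeq500.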

In assay [2] the target is ETV5 (Homo sapiens, UniProt P41161 1-510). The settings on record: protein: recombinant; tags: N-terminal GST; dsDNA, one strand shown. The procedure, abridged:
as §1

Assay [3] addresses HSF1 (Homo sapiens, UniProt Q00613 1-529). Particulars: protein: recombinant; tags: N-terminal GST; chain copies: 3; dsDNA, one strand shown. The procedure, abridged: as §1
The target in assay [4] is T2, SPIC (Homo sapiens, UniProt Q8N5J4 1-248).
T2 sequence: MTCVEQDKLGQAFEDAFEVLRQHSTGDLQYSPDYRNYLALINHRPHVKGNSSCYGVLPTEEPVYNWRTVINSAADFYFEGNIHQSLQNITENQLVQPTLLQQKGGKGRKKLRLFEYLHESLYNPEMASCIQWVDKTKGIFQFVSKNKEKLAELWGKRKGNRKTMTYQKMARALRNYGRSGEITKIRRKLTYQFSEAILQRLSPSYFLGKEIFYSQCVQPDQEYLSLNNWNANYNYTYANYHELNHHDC
Particulars: protein: recombinant; tags: N-terminal GST; dsDNA, one strand shown. The procedure, abridged:
as §1

For assay [5], the target named is ELF4 (Homo sapiens, UniProt Q99607 1-663). The settings on record: protein: recombinant; tags: N-terminal GST; dsDNA, one strand shown. The method in brief: as §1
Chain of ELF4 (Q99607 whole entry): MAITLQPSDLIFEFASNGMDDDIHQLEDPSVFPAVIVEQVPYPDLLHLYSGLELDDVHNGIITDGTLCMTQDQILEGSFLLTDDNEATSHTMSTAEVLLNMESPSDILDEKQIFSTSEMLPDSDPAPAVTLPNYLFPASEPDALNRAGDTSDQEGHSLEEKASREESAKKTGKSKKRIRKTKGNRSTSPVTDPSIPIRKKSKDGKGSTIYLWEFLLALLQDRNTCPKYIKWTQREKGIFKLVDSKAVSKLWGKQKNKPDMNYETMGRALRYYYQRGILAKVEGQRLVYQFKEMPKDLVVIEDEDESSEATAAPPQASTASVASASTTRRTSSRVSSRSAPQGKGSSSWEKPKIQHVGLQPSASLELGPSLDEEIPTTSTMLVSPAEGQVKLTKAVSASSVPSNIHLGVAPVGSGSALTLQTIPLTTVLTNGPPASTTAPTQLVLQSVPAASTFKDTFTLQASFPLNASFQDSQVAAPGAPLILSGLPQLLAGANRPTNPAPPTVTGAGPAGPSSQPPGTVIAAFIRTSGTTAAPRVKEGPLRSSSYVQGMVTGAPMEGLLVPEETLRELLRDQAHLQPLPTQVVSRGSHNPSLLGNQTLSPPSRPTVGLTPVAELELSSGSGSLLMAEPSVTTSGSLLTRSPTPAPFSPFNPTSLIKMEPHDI
In assay [6] the target is T3, ELK4 (Homo sapiens, UniProt P28324-2 1-405).
T3 sequence: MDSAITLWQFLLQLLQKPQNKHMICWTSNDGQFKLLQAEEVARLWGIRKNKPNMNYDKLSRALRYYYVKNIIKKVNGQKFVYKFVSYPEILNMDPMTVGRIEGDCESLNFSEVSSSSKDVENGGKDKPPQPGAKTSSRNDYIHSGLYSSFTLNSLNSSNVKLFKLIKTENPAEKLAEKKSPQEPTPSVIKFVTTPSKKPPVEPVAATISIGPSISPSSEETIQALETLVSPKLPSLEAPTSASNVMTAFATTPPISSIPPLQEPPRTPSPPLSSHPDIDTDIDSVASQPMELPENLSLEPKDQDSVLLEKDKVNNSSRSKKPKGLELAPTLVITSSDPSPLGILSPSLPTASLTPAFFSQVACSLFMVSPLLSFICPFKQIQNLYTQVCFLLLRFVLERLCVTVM
Particulars: protein: recombinant; tags: N-terminal GST; dsDNA, one strand shown. The method in brief:
as §1

The target of assay [7] is T4, ETV2 (Homo sapiens, UniProt O00321 1-342).
T4 sequence: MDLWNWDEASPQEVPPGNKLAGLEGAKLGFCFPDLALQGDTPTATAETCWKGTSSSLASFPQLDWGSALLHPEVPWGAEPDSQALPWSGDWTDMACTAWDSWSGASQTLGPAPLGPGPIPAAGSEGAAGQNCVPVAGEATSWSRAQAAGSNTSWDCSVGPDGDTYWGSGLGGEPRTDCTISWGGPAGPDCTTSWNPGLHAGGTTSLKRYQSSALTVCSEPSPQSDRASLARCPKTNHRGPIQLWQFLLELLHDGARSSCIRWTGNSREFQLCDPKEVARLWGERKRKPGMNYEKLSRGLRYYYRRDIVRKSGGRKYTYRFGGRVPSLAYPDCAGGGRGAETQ
The settings on record: protein: recombinant; tags: N-terminal GST; dsDNA, one strand shown. The method in brief:
as §1

Assay [8] has as its target ETV1 (Homo sapiens, UniProt P50549 1-477). Particulars: protein: recombinant; tags: N-terminal GST; dsDNA, one strand shown. The method in brief:
as §1

The target of assay [9] is CRX (Homo sapiens, UniProt O43186 1-299). The settings on record: protein: recombinant; tags: N-terminal GST; dsDNA, one strand shown. The procedure, abridged:
as §1

The target in assay [10] is T5, ELF3 (Homo sapiens, UniProt P78545 1-371).
T5 sequence: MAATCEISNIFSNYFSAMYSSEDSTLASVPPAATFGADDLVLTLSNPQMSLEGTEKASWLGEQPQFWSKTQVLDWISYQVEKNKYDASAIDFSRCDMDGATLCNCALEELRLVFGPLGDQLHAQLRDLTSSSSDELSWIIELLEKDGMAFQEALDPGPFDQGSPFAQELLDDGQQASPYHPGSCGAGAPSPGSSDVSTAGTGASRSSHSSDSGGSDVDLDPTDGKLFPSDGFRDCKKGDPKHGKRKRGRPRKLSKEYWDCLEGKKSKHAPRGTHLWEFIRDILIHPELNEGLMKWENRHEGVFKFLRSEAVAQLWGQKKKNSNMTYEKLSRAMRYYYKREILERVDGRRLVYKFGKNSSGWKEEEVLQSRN
The settings on record: protein: recombinant; tags: N-terminal GST; dsDNA, one strand shown. The method in brief: as §1

Chain of CRX (O43186 whole entry): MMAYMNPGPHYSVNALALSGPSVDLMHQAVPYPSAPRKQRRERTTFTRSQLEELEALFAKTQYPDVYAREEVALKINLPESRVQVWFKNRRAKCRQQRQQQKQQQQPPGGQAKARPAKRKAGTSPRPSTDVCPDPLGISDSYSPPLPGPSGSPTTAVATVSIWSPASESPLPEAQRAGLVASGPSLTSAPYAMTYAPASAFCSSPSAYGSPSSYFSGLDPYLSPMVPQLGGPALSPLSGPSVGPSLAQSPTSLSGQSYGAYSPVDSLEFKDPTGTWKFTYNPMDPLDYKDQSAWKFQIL
Chain of ETV5 (P41161 whole entry): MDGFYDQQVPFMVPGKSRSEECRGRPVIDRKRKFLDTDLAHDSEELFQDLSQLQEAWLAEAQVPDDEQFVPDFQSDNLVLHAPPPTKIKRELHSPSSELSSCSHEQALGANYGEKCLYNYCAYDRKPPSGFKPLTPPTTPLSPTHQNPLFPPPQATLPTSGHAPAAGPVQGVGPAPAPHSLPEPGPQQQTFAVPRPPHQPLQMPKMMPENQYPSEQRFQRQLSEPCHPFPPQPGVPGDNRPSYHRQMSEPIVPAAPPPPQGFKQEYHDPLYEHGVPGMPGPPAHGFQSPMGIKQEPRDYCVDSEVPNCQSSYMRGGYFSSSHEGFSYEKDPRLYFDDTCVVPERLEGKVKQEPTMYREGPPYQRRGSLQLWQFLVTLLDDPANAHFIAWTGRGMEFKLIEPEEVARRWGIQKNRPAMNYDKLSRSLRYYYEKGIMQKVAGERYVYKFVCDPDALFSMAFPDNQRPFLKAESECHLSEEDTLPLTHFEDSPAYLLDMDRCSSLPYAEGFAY
Chain of HSF1 (Q00613 whole entry): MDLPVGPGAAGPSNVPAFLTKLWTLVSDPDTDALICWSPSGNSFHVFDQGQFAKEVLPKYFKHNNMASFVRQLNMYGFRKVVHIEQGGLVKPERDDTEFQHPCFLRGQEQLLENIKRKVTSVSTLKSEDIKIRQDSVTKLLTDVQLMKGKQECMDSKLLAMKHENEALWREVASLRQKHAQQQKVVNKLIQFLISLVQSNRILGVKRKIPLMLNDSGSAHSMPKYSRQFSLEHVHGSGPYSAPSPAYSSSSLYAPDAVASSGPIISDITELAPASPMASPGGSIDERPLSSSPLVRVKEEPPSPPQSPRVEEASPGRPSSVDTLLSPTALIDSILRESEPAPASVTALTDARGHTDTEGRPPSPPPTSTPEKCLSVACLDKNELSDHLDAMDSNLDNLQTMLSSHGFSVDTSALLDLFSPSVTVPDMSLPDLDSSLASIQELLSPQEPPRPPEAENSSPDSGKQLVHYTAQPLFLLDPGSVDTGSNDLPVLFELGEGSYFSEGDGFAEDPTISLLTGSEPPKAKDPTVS
Chain of ETV1 (P50549 whole entry): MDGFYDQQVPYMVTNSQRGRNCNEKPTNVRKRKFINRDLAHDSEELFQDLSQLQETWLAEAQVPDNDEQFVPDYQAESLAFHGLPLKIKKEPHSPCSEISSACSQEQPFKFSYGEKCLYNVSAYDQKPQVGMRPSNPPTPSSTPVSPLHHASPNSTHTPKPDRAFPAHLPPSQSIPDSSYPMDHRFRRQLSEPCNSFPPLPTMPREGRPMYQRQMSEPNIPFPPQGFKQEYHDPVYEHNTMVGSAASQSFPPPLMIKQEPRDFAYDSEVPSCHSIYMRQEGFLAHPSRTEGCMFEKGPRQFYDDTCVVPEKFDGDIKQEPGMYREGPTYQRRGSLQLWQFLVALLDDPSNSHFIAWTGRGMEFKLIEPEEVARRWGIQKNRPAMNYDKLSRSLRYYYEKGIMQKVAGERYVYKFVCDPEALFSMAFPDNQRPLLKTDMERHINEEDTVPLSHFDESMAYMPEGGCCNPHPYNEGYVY

As to CGACGA, the binding signal in assay [1] was 1.1 fold enrichment (6-mer frequency, TF over GST control); in [2], 1.15 fold enrichment (6-mer frequency, TF over GST control); in [3], 1.16 fold enrichment (6-mer frequency, TF over GST control); in [4], 1.2 fold enrichment (6-mer frequency, TF over GST control); in [5], 1.17 fold enrichment (6-mer frequency, TF over GST control); in [6], 1.08 fold enrichment (6-mer frequency, TF over GST control). In addition, the binding signal in [7] was 1.01 fold enrichment (6-mer frequency, TF over GST control); in [8], 1.07 fold enrichment (6-mer frequency, TF over GST control).

On to TTCACA, for which the binding signal was 1.17 fold enrichment (6-mer frequency, TF over GST control) in [1]; 1.16 fold enrichment (6-mer frequency, TF over GST control) in assay [2]; 1.04 fold enrichment (6-mer frequency, TF over GST control) in assay [3]; 1.08 fold enrichment (6-mer frequency, TF over GST control) in assay [4]; 1.17 fold enrichment (6-mer frequency, TF over GST control) in assay [5]; 1.28 fold enrichment (6-mer frequency, TF over GST control) in [6]. In addition, the binding signal is 1.28 fold enrichment (6-mer frequency, TF over GST control) in assay [7] and 1.25 fold enrichment (6-mer frequency, TF over GST control) in assay [8].

ATTCAG: the binding signal was 1.03 fold enrichment (6-mer frequency, TF over GST control) in [1]; 1.1 fold enrichment (6-mer frequency, TF over GST control) in assay [2]; 1.17 fold enrichment (6-mer frequency, TF over GST control) in [3]; 1.17 fold enrichment (6-mer frequency, TF over GST control) in assay [4]; 1.13 fold enrichment (6-mer frequency, TF over GST control) in assay [5]; 1.08 fold enrichment (6-mer frequency, TF over GST control) in assay [6]. Also, the binding signal in [7] is 1.02 fold enrichment (6-mer frequency, TF over GST control); in assay [9], 1.07 fold enrichment (6-mer frequency, TF over GST control); in assay [8], 1.07 fold enrichment (6-mer frequency, TF over GST control).

For TTGGCT, the binding signal is 1.17 fold enrichment (6-mer frequency, TF over GST control) in [1]; 1.05 fold enrichment (6-mer frequency, TF over GST control) in [2]; 1.03 fold enrichment (6-mer frequency, TF over GST control) in assay [3]; 1.02 fold enrichment (6-mer frequency, TF over GST control) in [4]; 1.08 fold enrichment (6-mer frequency, TF over GST control) in assay [5]; 1.21 fold enrichment (6-mer frequency, TF over GST control) in assay [6]. Besides, the binding signal in assay [7] was 1.07 fold enrichment (6-mer frequency, TF over GST control); in assay [9], 1.33 fold enrichment (6-mer frequency, TF over GST control); in [8], 1.02 fold enrichment (6-mer frequency, TF over GST control).

Consider CACTCG, for which the binding signal is 1.22 fold enrichment (6-mer frequency, TF over GST control) in assay [1]; 1.13 fold enrichment (6-mer frequency, TF over GST control) in assay [2]; 1.16 fold enrichment (6-mer frequency, TF over GST control) in assay [3]; 1.08 fold enrichment (6-mer frequency, TF over GST control) in [4]; 1.2 fold enrichment (6-mer frequency, TF over GST control) in [5]; 1.24 fold enrichment (6-mer frequency, TF over GST control) in assay [6]. In addition, the binding signal in assay [7] is 1.2 fold enrichment (6-mer frequency, TF over GST control); in assay [8], 1.09 fold enrichment (6-mer frequency, TF over GST control).

On to CATGAT, for which the binding signal was 1.06 fold enrichment (6-mer frequency, TF over GST control) in [1]; 1.08 fold enrichment (6-mer frequency, TF over GST control) in assay [2]; 1.1 fold enrichment (6-mer frequency, TF over GST control) in assay [3]; 1.14 fold enrichment (6-mer frequency, TF over GST control) in assay [4]; 1.17 fold enrichment (6-mer frequency, TF over GST control) in assay [5]; 1.13 fold enrichment (6-mer frequency, TF over GST control) in assay [6]. In addition, the binding signal in assay [10] was 1.08 fold enrichment (6-mer frequency, TF over GST control); in assay [9], 1.17 fold enrichment (6-mer frequency, TF over GST control); in [8], 1.07 fold enrichment (6-mer frequency, TF over GST control).

In the case of CGCTCG, the binding signal in [1] is 1.08 fold enrichment (6-mer frequency, TF over GST control); in assay [2] it was 1.05 fold enrichment (6-mer frequency, TF over GST control); in [3], 1.16 fold enrichment (6-mer frequency, TF over GST control); in assay [4], 1.24 fold enrichment (6-mer frequency, TF over GST control); in assay [5], 1.17 fold enrichment (6-mer frequency, TF over GST control); in [6], 1.13 fold enrichment (6-mer frequency, TF over GST control). Besides, the binding signal in assay [10] was 1.35 fold enrichment (6-mer frequency, TF over GST control); in [8], 1.09 fold enrichment (6-mer frequency, TF over GST control).
